# Hits are enriched below; roughly 3.9% of the tested compounds scored in any of these assays.
# BH1578 lux ind = inducers of Vibrio cholerae quorum light production without autoinducers, primary screen, BH1578 luxS cqsA deficient, single point; V. cholerae BH1578 lux reporter, luminescence, 6 h; 350,000 tested, 0.16% active; activation, % at 18.7 µM; in the data active means activation mostly above about 9.7%, no sharp cut-off
# SARS 3CLpro inh = SARS-CoV 3CLpro protease inhibitors, primary screen, biochemical, quenched FRET. 290,000 tested, 0.14% active. recombinant SARS-CoV 3CLpro, quenched FRET peptide cleavage. inhibition, % at 6 µM. AID 1706, 2009. Replicase polyprotein 1ab (Severe acute respiratory syndrome coronavirus), P0C6X7; in the data active means inhibition above about 12%
# PrPC surface inh = inhibitors of human cell surface prion protein PrPC, primary screen, cell-based, TR-FRET | AID 720596, 2013 | 370,000 tested, 0.43% active | TR-FRET read-out | Major prion protein (Homo sapiens), P04156 | inhibition, % at 13.8 µM; in the data active means inhibition above about 24%
# FBA Mtb inh = Mtb FBA enzyme inhibitors, primary screen, biochemical, fluorescence, strain H37Rv | inhibition, % at 1 µM | purified M. tuberculosis FBA, fluorescence read-out | 360,000 tested, 2.3% active | Fructose-bisphosphate aldolase (Mycobacterium tuberculosis (strain ATCC 25618 / H37Rv)), …
# Target sequence (P9WQA3 whole entry, looked up): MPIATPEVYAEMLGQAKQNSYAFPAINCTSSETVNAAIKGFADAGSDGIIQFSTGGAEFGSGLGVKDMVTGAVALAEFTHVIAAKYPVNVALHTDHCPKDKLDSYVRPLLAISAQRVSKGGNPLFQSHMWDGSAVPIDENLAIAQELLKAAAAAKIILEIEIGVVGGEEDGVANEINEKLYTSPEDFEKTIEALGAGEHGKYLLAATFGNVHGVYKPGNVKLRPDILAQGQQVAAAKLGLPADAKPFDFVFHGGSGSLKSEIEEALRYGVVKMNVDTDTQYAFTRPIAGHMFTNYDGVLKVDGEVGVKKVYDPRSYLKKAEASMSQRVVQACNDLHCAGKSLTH
# GDH-TPI counter-1 = GDH-TPI coupling enzyme inhibitors, primary screen, artefact control for M. tuberculosis FBA inhibitor project, biochemical, absorbance, full deck | GDH-TPI coupled enzyme counterscreen, NADH absorbance | AID 588335, 2011 | 360,000 tested, 1.2% active | inhibition, % at 4.8 µM; in the data active means inhibition above about 30%
# Mtb FBA inh conf = M. tuberculosis aldolase blockers, biochemical, fluorescence, strain H37Rv, confirmation; shares compounds with FBA Mtb inh; purified M. tuberculosis FBA, fluorescence read-out; inhibition, % at 1 µM; 5,600 tested, 78% active; AID 651616, 2012
# GDH-TPI counter-2 = GDH-TPI coupling enzyme inhibitors, artefact control for M. tuberculosis FBA inhibitor project, biochemical, fluorescence, high throughput. 5,600 tested, 81% active. inhibition, % at 1 µM. shares compounds with FBA Mtb inh. GDH-TPI coupled enzyme counterscreen. AID 652141, 2013; in the data active means inhibition above about 10%
# GDH-TPI dose = GDH-TPI coupling enzyme inhibitors, dose response, artefact control for M. tuberculosis FBA inhibitor project, biochemical, fluorescence, IC50 | AID 652145, 2013 | 170 tested, 79% active | GDH-TPI coupled enzyme assay, artifact counterscreen | shares compounds with FBA Mtb inh | IC50, µM; call rule not given here
# Numbers stand for hits; n = inactive; x = not tested or not shown; + = active, no number. Unless noted, no stated cut-off is given here; in the data, active means inhibition above about 27%; inactive means the rest.
SMILES,BH1578 lux ind,SARS 3CLpro inh,PrPC surface inh,FBA Mtb inh,GDH-TPI counter-1,Mtb FBA inh conf,GDH-TPI counter-2,others
COc1cc2[nH]c(-c3cccc(F)c3)cc(=O)c2cc1OC,n,n,n,28,n,82,64,
COc1ccc(CNc2nc(C)cc(C)c2C#N)cc1,n,n,n,29.0,n,40.4,26.2,
CCN(CC)CCOC(=O)c1ccc(NC(=O)/C=C/c2cccs2)cc1,n,n,n,n,n,x,x,
COC(=O)[C@]12C[C@H](CC(=O)N3CCSCC3)C(=O)N(CCC3=CCCCC3)C1=C[C@H](C1CCCC1)O[C@@H]2C,x,x,n,x,x,x,x,
Cc1ccc(C)c(/C=N/n2cc(-c3ccccc3)[nH]c2=S)c1,n,n,n,43,n,+,+,
Cc1ccc(S(=O)(=O)N2CCCCC2)cc1NC(=O)Cc1cccs1,n,x,n,n,n,x,x,
Cc1c(Cc2ccccc2)c(=O)oc2c(C)c(OCC(=O)N3CCC(C(=O)O)CC3)ccc12,n,n,n,107,n,60,32,
COC(=O)C1CN(Cc2cn(Cc3ccc(C)cc3)nn2)CCS(=O)(=O)N1Cc1ccc(C)cc1 (stereo unspecified),x,x,n,x,x,x,x,
COc1ccccc1NC(=O)c1nn(-c2ccccc2)ccc1=O,n,n,n,n,n,x,x,
COc1cc(CNCCNC(=O)c2nonc2N)ccc1OCc1ccc(Cl)cc1,n,n,n,n,n,x,x,
CCSc1nc2c(c(=O)[nH]1)C(c1ccc(C)cc1)C1=C(CCCC1=O)N2 (stereo unspecified),n,n,n,29,n,148,126,
COc1ccc2c(CC(=O)N[C@@H](Cc3ccccc3)C(=O)O)cc(=O)oc2c1,n,n,n,101,n,100,86,
COc1ccccc1-c1cc2c(c3c1ccn3C)C1CCC2O1 (stereo unspecified),x,x,n,73,x,127,104,
C[C@H](CO)N1C[C@H](C)[C@@H](CN(C)S(=O)(=O)c2cccs2)Oc2c(NC(=O)CCC(F)(F)F)cccc2C1=O,n,x,n,n,n,x,x,
Cc1cccc(-n2cnc3c(c2=O)c2nc4ccccc4nc2n3Cc2ccco2)c1,n,x,n,n,n,x,x,
CCN1CCN(c2nc3c(C)cccn3c(=O)c2/C=C(\C#N)C(=O)NC)CC1,n,n,n,29.6,n,31.9,19.6,
CN1OC[C@@H]2CN(C(=O)NC3CCCCC3)[C@H](c3ccc(N4CCCCC4)cc3)C[C@@H]21,x,x,n,n,x,x,x,
CCN(CC)CC(=O)Nc1c2c(nc3ccccc13)N(C)CC2,n,n,n,48,n,x,+,
Cc1c(Cc2ccccc2)c(=O)oc2c(C)c(OCC(=O)NCc3ccccn3)ccc12,n,n,n,n,n,x,x,
O=C(Oc1cncc(Cl)c1)c1sccc1Cl,n,x,n,n,n,x,x,
COc1ccc(S(=O)(=O)N2CCC(C(=O)Oc3ccc(C)cc3)CC2)cc1OC,n,x,n,n,n,x,x,
Cc1ccc(S(=O)(=O)N(CC(=O)NCc2ccccc2Cl)C(=O)N2CCN(C)CC2)cc1,n,x,n,n,n,x,x,
CCc1nc2ccc(C(=O)NCc3ccc4c(c3)OCO4)cn2c1N(CC)Cc1cccc(Br)c1,n,x,n,n,n,x,x,
O=C(Nc1ccc(S(=O)(=O)Nc2nccs2)cc1)c1nn(-c2ccccc2)ccc1=O,n,n,n,n,n,x,x,
CCN(CC)C(=O)COc1ccc2c3c(c(=O)oc2c1C)CCCC3,n,n,n,63.7,n,+,+,
SMILES,BH1578 lux ind,SARS 3CLpro inh,PrPC surface inh,FBA Mtb inh,GDH-TPI counter-1,Mtb FBA inh conf,GDH-TPI counter-2,others
CCOC(=O)N1CCC(Nc2nc3ccccc3n3nnnc23)CC1,n,n,n,35.3,n,47.0,40.3,
Cc1cc(OC(C)C(=O)NCC(O)c2ccccc2)c2c(C)cc(=O)oc2c1 (stereo unspecified),n,n,n,71,n,111,98,
CCOC(=O)c1c(C)nc2c(C)cccn12,n,n,n,n,n,x,x,
CN(C)c1ccc(C2Nc3ccccc3C(=O)N2NS(C)(=O)=O)cc1 (stereo unspecified),n,n,n,n,n,x,x,
O=[N+]([O-])c1ccccc1/C=C/C1Nc2cccc3cccc(c23)N1,x,x,n,x,x,x,x,
COc1cc(-c2nnc(-c3ccccc3)o2)cc(OC)c1OC,n,n,n,n,n,x,x,
S=C(Nc1cccc2ccccc12)Nc1cccc2ccccc12,n,x,n,88,n,96,73,
Cc1cc(OCC(=O)NCCCN2CCOCC2)c2c(C)c(C)c(=O)oc2c1,n,n,n,86,n,129,144,
CC(C)(C)c1ccc(C(=O)N/N=C/c2cccc(Cl)c2)cc1,x,n,n,n,n,x,x,
COc1ccc2c(CN3CCCCC3)cc(=O)oc2c1,x,x,n,44,x,n,n,
Cc1cccc(S(=O)(=O)c2c(N)n(Cc3ccco3)c3nc4ccccc4nc23)c1,n,n,n,101,n,76,61,
N#Cc1c(-c2ccccc2)nc(SCC(=O)Nc2nnc(C(F)(F)F)s2)[nH]c1=O,n,n,n,n,n,x,x,
NC(=NCCc1ccc(Cl)cc1)NS(=O)(=O)c1ccccc1,n,n,n,n,n,x,x,
COC(=O)c1cccc(NS(=O)(=O)c2ccc(NC(C)=O)cc2)c1C,x,n,n,n,n,x,x,
O=C(Nc1nnc(-c2ccncc2)s1)C1CCCO1 (stereo unspecified),n,n,n,82,n,n,n,GDH-TPI dose=2
C/C=C(/C)C(=O)O[C@@H]1[C@H](OC(C)=O)c2c(ccc3ccc(=O)oc23)OC1(C)C,n,n,n,32,32,115,88,
CCOCCCN1CN(S(=O)(=O)c2ccc(Cl)cc2)c2nc3ccccc3nc21,n,n,n,n,n,x,x,
O=C(CN1CCOCC1)Nc1c2c(nc3ccccc13)N(Cc1ccccc1)CC2,n,n,n,44.0,n,60.2,50.9,
N#CC1=C(C2CC2)CC(c2ccccc2)C(C#N)=C1N (stereo unspecified),x,n,n,33,n,n,n,GDH-TPI dose=n
Fc1cccc(CCNCc2ccccn2)c1,n,n,n,30,n,87,82,
CCOC(=O)c1c(-c2ccc(Cl)cc2)cn2ccccc12,n,n,n,64,n,+,172,
Cc1c(C)c2ccc(OCC(=O)NCCCn3ccnc3)c(C)c2oc1=O,n,n,n,43,n,153,126,

# High-throughput results from PubChem BioAssay.
